Bioassay records: PubChem, National Center for Advancing Translational Sciences (NCATS)
12-LOX inh = blocks human arachidonate 12S-lipoxygenase. P18054. purified 12hLO, xylenol orange hydroperoxide absorbance. Potency, µM (series often up to 108 µM), actives largely listed as inhibitors. 1.1% of 580,000 active
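Purified human 12hLO at 150 nM in 25 mM Hepes, 0.01% Triton X-100, pH 7.0, preincubated 15 min at room temperature with compound. Reaction started with 40 uM arachidonic acid, 30 min at room temperature. Hydroperoxide measured by Fe-xylenol orange, 573/405 nm absorbance ratio.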
PLK1 PBD inh = PLK1 (human) polo-box domain binding inhibition | AID 720504 | Plk1 PBD binding of FITC phosphopeptide, fluorescence polarization | Potency, µM, usual class: inhibitors | P53350 | 2.8% of 360,000 active; further: series mostly up to about 57 µM; nearly all actives have a fitted effect of over 65% in size
GCN5L2 inh = inhibitors of human GCN5L2 histone acetyltransferase; Q92830; GCN5L2 HAT assay, ThioGlo1 CoA-SH fluorescence; Potency, µM (highest dose often 58.9 µM), hits mostly inhibitors; 0.21% of 390,000 active; AID 504327
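qHTS, 1536-well. 20nM enzyme, pH 7.5 HEPES/EDTA/Tween-20 buffer; 15 min compound preinc., RT. Start: 75uM H3(1-25), 70uM AcCoA, 50uM ThioGlo1. Read Ex340/Em540 at t=0 (autofluorescence flag) and t=20 min.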
VDR inhibitor = blocks the human vitamin D receptor. P11473. VDR-SRC2-3 peptide fluorescence polarization, 2 h. Potency, µM, most hits filed as inhibitors. 0.93% of 400,000 active
Target sequence (P11473 whole entry, looked up): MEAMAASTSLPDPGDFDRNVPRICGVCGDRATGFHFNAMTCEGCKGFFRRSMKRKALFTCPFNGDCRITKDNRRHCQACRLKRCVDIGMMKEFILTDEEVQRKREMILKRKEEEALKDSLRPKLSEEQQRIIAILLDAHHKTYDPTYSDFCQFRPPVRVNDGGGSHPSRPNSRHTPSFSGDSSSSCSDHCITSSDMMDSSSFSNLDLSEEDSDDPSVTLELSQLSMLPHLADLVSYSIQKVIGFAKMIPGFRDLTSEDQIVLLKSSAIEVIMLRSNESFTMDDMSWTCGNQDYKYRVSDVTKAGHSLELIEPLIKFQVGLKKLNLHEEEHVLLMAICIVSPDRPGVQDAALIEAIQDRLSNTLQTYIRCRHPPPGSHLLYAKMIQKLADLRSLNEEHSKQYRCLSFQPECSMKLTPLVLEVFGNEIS
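VDR–SRC2-3 interaction, FP format. Cmpds 23 nl via pintool, brief spin, 2 h ambient incubation.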
Of the large screens only hits and unclear results are named; the others gave an inactive call; ! = not active in a repeat. In the library only some 3% were active in any assay of this set; here they are far more common. The call rests on the fitted dose curve; in most records, active means well fitted curve in the direction sought with a large enough effect; inconclusive means small, poorly fitted or top-dose-only effect, or another doubt; inactive means no such curve, though single readings can be large; an effect the other way counts as inactive or inconclusive.

O=C1Nc2ccccc2O[C@H]2C[C@@H]1N(Cc1ccccc1Cl)C2	none (no result: PLK1 PBD inh, GCN5L2 inh, VDR inhibitor)
O=C(NC(NC(=S)Nc1ccccc1C(=O)O)C(Cl)(Cl)Cl)c1ccco1 (stereo not drawn)	12-LOX inh inconclusive, PLK1 PBD inh 21µM, VDR inhibitor inconclusive
Cc1nc(-c2ccccc2)sc1C(=O)NS(=O)(=O)c1ccc(CN2CCN(c3ccccc3)CC2)cc1	12-LOX inh 32µM (no result: GCN5L2 inh, VDR inhibitor)
Cc1noc(C)c1-c1nc(NCc2cccs2)c2ccccc2n1	12-LOX inh 28µM, GCN5L2 inh 22µM, VDR inhibitor 45µM (no result: PLK1 PBD inh)
COc1ccc(OC)c(CN2CCC(C(=O)N(C)CCc3ccc(OC)c(OC)c3)CC2)c1	12-LOX inh inconclusive
CCc1ccc(S(=O)(=O)/N=C2\C=C(Nc3ccc(C(=O)O)cc3)C(=O)c3ccccc32)cc1	none
CC(C)(C)C(=O)Nc1ccc2oc(-c3cncc(Br)c3)nc2c1	none (no result: PLK1 PBD inh, GCN5L2 inh, VDR inhibitor)
Fc1ccccc1NC(=S)Nn1cnnc1	PLK1 PBD inh 6.7µM, VDR inhibitor inconclusive
Cc1ccc(NC(=S)Nn2cnnc2)cc1	12-LOX inh inconclusive, PLK1 PBD inh 11µM
c1cncc(CNc2cc(-c3ccoc3)ncn2)c1	12-LOX inh inconclusive, VDR inhibitor 22µM (no result: PLK1 PBD inh)
CC(C)(C)NC(=O)C(c1cccs1)N(C(=O)c1csnn1)c1cccc(F)c1 (stereo not drawn)	none
Cc1nc2ccccc2nc1OCC(=O)NCc1ccc2c(c1)OCO2	12-LOX inh inconclusive, PLK1 PBD inh 2.7µM
N#CC(C#N)=C1C=CC=CN1/C(=C\c1ccco1)C(=O)c1ccc(Cl)cc1	12-LOX inh inconclusive, PLK1 PBD inh 12µM, VDR inhibitor 8.9µM
COc1cc(OC)cc(C(=O)NC2CC3CCC2C3)c1 (stereo not drawn)	none (no result: PLK1 PBD inh, GCN5L2 inh, VDR inhibitor)
CCOc1ccccc1NC(=O)Cc1c(C)[nH]n(-c2nc(-c3ccc(Cl)cc3)cs2)c1=O	none (no result: PLK1 PBD inh, GCN5L2 inh, VDR inhibitor)
C/C(CC(C)C)=N\NC(=O)CC#N	none (no result: PLK1 PBD inh, GCN5L2 inh, VDR inhibitor)
CC1(C)CC(=S)Nc2ccccc2S1	12-LOX inh inconclusive, PLK1 PBD inh 27µM, VDR inhibitor inconclusive
N=c1oc2c3c4c(cc2cc1C(=O)Nc1ccccc1)CCCN4CCC3	PLK1 PBD inh 3.4µM (no result: 12-LOX inh)
COc1cccc(CNc2nc3cc(C(C)=C(C)C)sc3c(=O)n2C)c1	12-LOX inh 10µM (no result: GCN5L2 inh, VDR inhibitor)
O=C(O)c1cccc(-n2sc3ccccc3c2=O)c1	12-LOX inh 11µM, PLK1 PBD inh 1.2µM, GCN5L2 inh 1.3µM, VDR inhibitor 7.1µM
COc1cc(Cl)c(C)cc1NC(=O)c1ccc2c(SCC(=O)O)c3c(nc2c1)CCCC3	12-LOX inh inconclusive, PLK1 PBD inh 42µM, GCN5L2 inh inconclusive, VDR inhibitor inconclusive
CCCCCCSc1ccc([C@H]2N[C@@](CC(C)C)(C(=O)OC)[C@H]3C(=O)N(C)C(=O)[C@@H]23)cc1OC	PLK1 PBD inh 21µM
O=C(Nc1ccccc1)NC1(C(=O)N2CCC(O)CC2)CCCCC1	none
COc1ccccc1Nc1nc(-c2c[nH]c(C(=O)N3CCCC3)c2)cs1	none (no result: PLK1 PBD inh, GCN5L2 inh, VDR inhibitor)
COc1cccc(N2C(=O)c3ccncc3C2=O)c1	none
CCS(=O)(=O)NC(C)C(=O)O (stereo not drawn)	none (no result: PLK1 PBD inh, GCN5L2 inh, VDR inhibitor)
COc1ccc(/C=C/C(=O)OCCCC(c2ccc(F)cc2)c2ccc(F)cc2)cc1OC	none (no result: PLK1 PBD inh, GCN5L2 inh, VDR inhibitor)
O=C1OC(c2cccs2)=N/C1=C/c1ccc(-c2cccc(C(=O)O)c2)o1	12-LOX inh inconclusive, VDR inhibitor 79µM
Cn1ncc(C#N)c1NC(=O)C1CC(c2ccccc2Cl)=NO1 (stereo not drawn)	PLK1 PBD inh 30µM
CNC(=O)c1sc(-c2ccccc2)nc1C	none
COCCCNC(=S)N/N=C/c1ccc(OC)c(Br)c1	12-LOX inh 25µM
CN(C)S(=O)(=O)c1cccc(-n2sc3ccccc3c2=O)c1	12-LOX inh 1.8µM, PLK1 PBD inh 1.2µM, GCN5L2 inh 1.6µM, VDR inhibitor 32µM
O=C1OCC(CC2=C(O)C(=O)OC2)=C1O	none (no result: GCN5L2 inh)
O=S(=O)(NCCc1csc(-c2ccc(F)cc2)n1)c1ccc(Cl)cc1	12-LOX inh 28µM (no result: PLK1 PBD inh)
CC(=O)c1cccc(NC(=O)c2ccc3c(c2)OCO3)c1	PLK1 PBD inh 24µM, VDR inhibitor 79µM
COc1ccc(CCNC(=O)c2ccc(OCc3c(C)noc3C)cc2)cc1OC	none
N#CC(C#N)=C(N)/C(C#N)=C/c1cc(O)c(O)c(O)c1	12-LOX inh 5µM!, VDR inhibitor 40µM!
CCOC(=O)c1c(C)c(CCC(=O)NCCN2CCN(C)CC2)c(C)n1C	none (no result: PLK1 PBD inh, GCN5L2 inh, VDR inhibitor)
COc1ccccc1N1CCN(CCCCN2C(=O)C3CCCCN3C2=O)CC1 (stereo not drawn)	PLK1 PBD inh 8.4µM, VDR inhibitor inconclusive (no result: 12-LOX inh)
COc1ccc(CNC(=S)N/N=C/c2ccc(O)c(OC)c2)cc1	12-LOX inh 32µM
